Measurements from PubChem BioAssay (NCATS).
Several values for one entry are separate records, joined by “and”; a condition that tells them apart may be missing. Equal entries are not always repeated. Inconclusive results are not listed. Activity calls are given as the source filed them. Unless noted, the call rests on the fitted dose curve; in most records, active means well fitted curve in the direction sought with a large enough effect; inconclusive means small, poorly fitted or top-dose-only effect, or another doubt; inactive means no such curve, though single readings can be large; an effect the other way counts as inactive or inconclusive.

Legend:
[1] = target: Cytochrome P450 1A2 (Homo sapiens) (UniProt P05177); assay: p450-cyp1a2 (AID 410; calls by dose curve; further: potency means the concentration at half of the fitted maximal effect;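 on activity change, negative = inhibition: -100% = full effect of reference inhibitor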)
Cytochrome P450 1A2 (Homo sapiens), sequence (P05177 whole entry, looked up): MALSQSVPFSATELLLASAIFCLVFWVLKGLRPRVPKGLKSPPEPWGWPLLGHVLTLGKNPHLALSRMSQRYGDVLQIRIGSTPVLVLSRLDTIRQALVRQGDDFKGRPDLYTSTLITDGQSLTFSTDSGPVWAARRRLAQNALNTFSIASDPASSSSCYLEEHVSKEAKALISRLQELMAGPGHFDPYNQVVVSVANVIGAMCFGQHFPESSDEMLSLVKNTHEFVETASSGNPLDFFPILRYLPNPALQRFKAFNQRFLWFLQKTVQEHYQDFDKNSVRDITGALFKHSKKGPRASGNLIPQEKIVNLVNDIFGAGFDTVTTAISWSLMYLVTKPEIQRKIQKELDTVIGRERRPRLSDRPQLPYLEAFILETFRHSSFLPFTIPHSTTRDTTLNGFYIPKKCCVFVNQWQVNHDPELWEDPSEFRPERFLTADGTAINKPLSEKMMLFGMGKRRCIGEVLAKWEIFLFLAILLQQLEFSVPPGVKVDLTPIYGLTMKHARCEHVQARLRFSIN
Method in brief: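 Luminescent demethylation readout: Luciferin-ME (100uM, equal to Km) turned over by 20nM CYP1A2 for 60 min at room temperature after NADPH regeneration addition, following 10 min compound preincubation. Normalization used 57 uM furafylline as full inhibition.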

[2] = target: Glucocorticoid receptor (Homo sapiens) (UniProt P04150); assay: GR-GFP Redistribution (AID 450;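 active means compounds whose dose series gives a full or clear partial fitted curve of increased nuclear translocation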; further: potency means the concentration at half of the fitted maximal effect); conditions: U2OS GR-GFP nuclear translocation, laser cytometry, 2 h
Glucocorticoid receptor (Homo sapiens), sequence (P04150 whole entry, looked up, the tested form may be a part): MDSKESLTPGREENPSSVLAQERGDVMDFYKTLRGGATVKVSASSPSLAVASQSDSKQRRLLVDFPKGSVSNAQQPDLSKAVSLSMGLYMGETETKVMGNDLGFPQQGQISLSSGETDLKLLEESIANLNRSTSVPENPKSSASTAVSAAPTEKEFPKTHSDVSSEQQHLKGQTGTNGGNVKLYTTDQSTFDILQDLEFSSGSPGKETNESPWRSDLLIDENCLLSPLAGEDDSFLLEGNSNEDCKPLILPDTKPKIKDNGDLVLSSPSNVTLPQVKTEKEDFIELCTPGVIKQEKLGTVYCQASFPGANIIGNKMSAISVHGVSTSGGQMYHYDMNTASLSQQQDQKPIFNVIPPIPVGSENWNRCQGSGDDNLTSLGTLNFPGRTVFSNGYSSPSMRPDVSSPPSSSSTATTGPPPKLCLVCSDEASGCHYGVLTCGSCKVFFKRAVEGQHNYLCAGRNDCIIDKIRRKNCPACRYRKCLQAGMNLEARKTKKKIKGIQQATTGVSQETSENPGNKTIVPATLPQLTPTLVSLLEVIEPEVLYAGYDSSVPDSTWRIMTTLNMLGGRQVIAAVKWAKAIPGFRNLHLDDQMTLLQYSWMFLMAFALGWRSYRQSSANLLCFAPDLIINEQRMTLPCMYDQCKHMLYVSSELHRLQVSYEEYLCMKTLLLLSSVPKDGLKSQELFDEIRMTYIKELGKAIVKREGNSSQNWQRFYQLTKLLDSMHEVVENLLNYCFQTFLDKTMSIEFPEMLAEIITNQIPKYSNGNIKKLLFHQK

[3] = target: Glucocorticoid receptor (Homo sapiens) (UniProt P04150); assay: GR-EFC Redistribution (AID 451; calls by dose curve; further: potency means the concentration at half of the fitted maximal effect); conditions: CHO-K1 GR-EFC translocation, beta-gal luminescence, 2 h
Method in brief: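 CHO-K1 cells stably expressing nuclear-localized β-gal enzyme acceptor and GR fused C-terminally to the enzyme donor fragment; ligand-driven nuclear translocation restores β-gal by complementation. Compounds titrated up to 46 uM final, 2 h at 37 °C; luminescence read.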

[4] = target: Mitogen-activated protein kinase 10 (Mus musculus) (UniProt Q61831); assay: JNK3 AlphaScreen Assay (AID 530; active means well fitted curve in either direction with a large enough effect, not every such curve was filed as active;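 further: kinase came from lysate of stimulated human HepG2 cells; signal reports phosphorylation of biotinylated GST-cJun 1-79 at Ser73 with 10 µM ATP; on the % scale 0 is the no-effect control and ±100 the full control effect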)
Method in brief: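 Phosphorylation of biotinylated GST-cJun(1-79) at Ser73 is measured by AlphaScreen proximity luminescence. Enzyme is JNK3 in HepG2 lysates activated with interleukin-1beta and tumor necrosis factor alpha; ATP is 10 uM final.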

[5] = target: 3',5'-cyclic-AMP phosphodiesterase 4B (Homo sapiens) (UniProt Q07343); assay: qHTS Assay for Inhibitors of PDE-IV (AID 607; active means well fitted activation curve with a large enough effect in the main read-out, with a control signal flat, not every such curve was filed as active; further: % of control where 0% means no effect)
3',5'-cyclic-AMP phosphodiesterase 4B (Homo sapiens), sequence (Q07343 whole entry, looked up): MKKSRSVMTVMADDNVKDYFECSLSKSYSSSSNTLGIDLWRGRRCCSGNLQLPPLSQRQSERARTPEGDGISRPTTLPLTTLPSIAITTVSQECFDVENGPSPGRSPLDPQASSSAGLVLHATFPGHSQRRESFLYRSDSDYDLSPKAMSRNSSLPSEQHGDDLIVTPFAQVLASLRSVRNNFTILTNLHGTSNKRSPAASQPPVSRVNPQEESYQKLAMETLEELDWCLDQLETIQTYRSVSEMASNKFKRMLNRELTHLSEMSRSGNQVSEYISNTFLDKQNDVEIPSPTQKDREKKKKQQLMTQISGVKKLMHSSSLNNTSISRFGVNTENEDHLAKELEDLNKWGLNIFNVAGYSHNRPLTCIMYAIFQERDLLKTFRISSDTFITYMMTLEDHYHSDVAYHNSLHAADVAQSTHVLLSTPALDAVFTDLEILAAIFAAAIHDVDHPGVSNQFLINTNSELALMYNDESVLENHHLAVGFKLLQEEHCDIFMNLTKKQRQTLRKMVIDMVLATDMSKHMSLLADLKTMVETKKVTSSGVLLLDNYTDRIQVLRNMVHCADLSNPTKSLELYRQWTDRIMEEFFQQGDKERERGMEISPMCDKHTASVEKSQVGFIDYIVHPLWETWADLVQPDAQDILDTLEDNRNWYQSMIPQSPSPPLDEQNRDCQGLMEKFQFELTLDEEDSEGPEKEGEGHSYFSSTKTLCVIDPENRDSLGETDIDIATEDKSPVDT
Method in brief: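 Live HEK293 cells with a modified cyclic nucleotide-gated (CNG) channel report intracellular cAMP via membrane-potential dye fluorescence (ex 535/em 590 nm). Endogenous PDE-IV was targeted. Compounds were tested at up to 22.9 uM final; RO 20-1724 100 uM served as control.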

[6] = qHTS Assay for Lipid Storage Modulators (AID 1519; calls by dose curve; further: potency means the concentration at half of the fitted maximal effect; on activity change, negative = inhibition: on the % scale 0 is the no-effect control and ±100 the full control effect); conditions: Drosophila S3 cells, BODIPY lipid droplet/cell ratio, laser cytometry, cells loaded with oleic acid; for activity change, negative = inhibition: at 57.5 µM (top of the series)
Method in brief: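 Cells seeded at 5,000 per well were treated with compounds over a concentration series and loaded with oleic acid (400 uM, as added). Lipid droplet fluorescence (488 nm excitation, 500-530 nm channel) was read by laser-scanning cytometry and normalized to 20 uM Triacsin C.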

[7] = target: DNA dC->dU-editing enzyme APOBEC-3G (Homo sapiens) (UniProt Q9HC16); assay: qHTS for inhibitors of Vif-A3G interactions: Validation (AID 588379); further: 0% is about no effect
DNA dC->dU-editing enzyme APOBEC-3G (Homo sapiens), sequence (Q9HC16 whole entry, looked up): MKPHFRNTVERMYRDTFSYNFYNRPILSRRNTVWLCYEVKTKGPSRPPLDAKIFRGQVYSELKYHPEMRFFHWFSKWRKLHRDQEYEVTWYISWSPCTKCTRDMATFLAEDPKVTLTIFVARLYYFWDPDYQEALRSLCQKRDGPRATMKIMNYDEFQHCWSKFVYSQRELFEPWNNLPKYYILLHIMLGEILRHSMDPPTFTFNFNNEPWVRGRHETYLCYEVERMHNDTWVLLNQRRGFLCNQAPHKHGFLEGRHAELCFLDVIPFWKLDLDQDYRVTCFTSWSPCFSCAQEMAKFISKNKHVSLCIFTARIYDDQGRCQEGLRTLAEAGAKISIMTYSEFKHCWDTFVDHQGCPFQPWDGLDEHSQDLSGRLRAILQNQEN
Method in brief: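 Yellow fluorescence (Ex 488, Em 500-530) of Vif-coexpressing HeLa A3G-eYFP cells, scanned by Acumen cytometer, reports blocked A3G degradation. Cells plated at 700/well overnight at 37 deg C before compound addition, then a further overnight compound incubation at 37 deg C.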

[8] = system: Zika virus NS2B-NS3 protease; assay: Primary screen GU AMC qHTS for Zika virus inhibitors (AID 1347154);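 further: 0% = no-inhibitor control and -100% = no-enzyme control; nearly all actives have a fitted effect of over 70% in size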
Method in brief: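 Unlinked Zika NS2B hydrophilic domain/NS3 protease domain noncovalent complex (25 nM final) in 10 mM Tris-HCl pH 8.0, 0.01% Tween 20, with AMC peptide substrate. Fluorescence (ex 340, em 450 nm) change over 15 min, room temperature; percent inhibition fitted to 4-parameter Hill equation.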

[9] = Primary qHTS for small molecule stabilizers of the endoplasmic reticulum resident proteome: Secreted ER Calcium Modulated Protein (SERCaMP) assay (AID 1508630); further: potency means the concentration at half of the fitted maximal effect; on activity change, negative = inhibition: on the % scale 0 is the no-effect control and ±100 the full control effect
Method in brief: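 The SH-SY5Y reporter protocol was run at 3 concentrations up to 38.3 uM (primary) or 11 concentrations (follow-up): 16 h compound, 100 nM thapsigargin for 4 h, then extracellular luciferase luminescence.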

[10] = target: Ubiquitin carboxyl-terminal hydrolase 1 (Homo sapiens) (UniProt O94782); assay: Inhibitors of USP1/UAF1: Pilot qHTS (AID 504865);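 further: rhodamine fluorescence freed from ubiquitin-rhodamine substrate followed over time; top concentration of the series differs between compounds; on the % scale 0 is the no-effect control and ±100 the full control effect; nearly all actives have a fitted effect of over 35% in size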
Ubiquitin carboxyl-terminal hydrolase 1 (Homo sapiens), sequence (O94782 whole entry, looked up): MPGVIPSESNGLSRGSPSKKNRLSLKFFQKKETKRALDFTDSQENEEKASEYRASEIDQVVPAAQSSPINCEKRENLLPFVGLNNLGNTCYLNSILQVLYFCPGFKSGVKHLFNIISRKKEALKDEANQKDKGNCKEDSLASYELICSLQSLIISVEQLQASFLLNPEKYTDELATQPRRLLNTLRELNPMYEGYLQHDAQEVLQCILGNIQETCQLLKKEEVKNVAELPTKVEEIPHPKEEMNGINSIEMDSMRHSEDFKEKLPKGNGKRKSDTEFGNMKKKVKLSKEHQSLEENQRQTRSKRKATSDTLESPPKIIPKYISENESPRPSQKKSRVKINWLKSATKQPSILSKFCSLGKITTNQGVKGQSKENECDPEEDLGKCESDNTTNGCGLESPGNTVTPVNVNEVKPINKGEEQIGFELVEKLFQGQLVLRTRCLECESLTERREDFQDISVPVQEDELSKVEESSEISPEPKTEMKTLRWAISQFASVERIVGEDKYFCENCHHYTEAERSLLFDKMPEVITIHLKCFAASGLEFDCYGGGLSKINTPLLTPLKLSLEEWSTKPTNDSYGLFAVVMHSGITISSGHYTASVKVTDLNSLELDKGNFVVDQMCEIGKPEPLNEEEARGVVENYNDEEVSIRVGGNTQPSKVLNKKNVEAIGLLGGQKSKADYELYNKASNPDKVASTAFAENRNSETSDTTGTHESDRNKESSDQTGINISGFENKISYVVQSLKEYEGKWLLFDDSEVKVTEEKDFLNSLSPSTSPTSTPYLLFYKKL
Method in brief: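 In 50mM HEPES pH 7.8 containing 0.5mM EDTA, 1mM TCEP, 0.1 mg/ml BSA and 0.01% Tween-20, 1nM USP1/UAF1 is exposed to compound for 15 min, then Ub-Rho (150nM final) is added and fluorescence is read over time.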

[11] = target: Cytochrome P450 2D6 (Homo sapiens) (UniProt P10635); assay: qHTS Assay for Inhibitors and Substrates of Cytochrome P450 2D6 (AID 891); further: potency means the concentration at half of the fitted maximal effect; nearly all actives have a fitted effect of over 60% in size
Cytochrome P450 2D6 (Homo sapiens), sequence (P10635 whole entry, looked up): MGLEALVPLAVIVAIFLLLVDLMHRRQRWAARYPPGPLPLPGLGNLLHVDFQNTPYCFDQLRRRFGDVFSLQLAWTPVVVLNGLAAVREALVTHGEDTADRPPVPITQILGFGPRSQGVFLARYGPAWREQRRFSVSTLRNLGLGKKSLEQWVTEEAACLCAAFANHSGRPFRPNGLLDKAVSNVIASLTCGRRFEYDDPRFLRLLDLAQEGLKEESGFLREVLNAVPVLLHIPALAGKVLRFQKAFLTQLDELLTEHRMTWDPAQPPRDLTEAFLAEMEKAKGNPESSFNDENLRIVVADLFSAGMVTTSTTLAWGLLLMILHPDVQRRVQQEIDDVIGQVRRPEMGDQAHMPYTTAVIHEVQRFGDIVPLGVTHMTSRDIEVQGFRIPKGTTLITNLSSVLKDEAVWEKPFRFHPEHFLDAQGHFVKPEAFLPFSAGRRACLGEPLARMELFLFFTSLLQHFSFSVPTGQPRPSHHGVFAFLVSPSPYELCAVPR
Method in brief: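 Luminescent read-out of luciferin formed by 5 nM human CYP2D6 demethylating 30 uM Luciferin-ME EGE (Km level) over 60 min at room temperature after NADPH regeneration addition. Data normalized to full inhibition by 1.43 uM quinidine.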

[12] = target: Cytochrome P450 2C19 (Homo sapiens) (UniProt P33261); assay: qHTS Assay for Inhibitors and Substrates of Cytochrome P450 2C19 (AID 899); further: potency means the concentration at half of the fitted maximal effect; nearly all actives have a fitted effect of over 60% in size
Cytochrome P450 2C19 (Homo sapiens), sequence (P33261 whole entry, looked up): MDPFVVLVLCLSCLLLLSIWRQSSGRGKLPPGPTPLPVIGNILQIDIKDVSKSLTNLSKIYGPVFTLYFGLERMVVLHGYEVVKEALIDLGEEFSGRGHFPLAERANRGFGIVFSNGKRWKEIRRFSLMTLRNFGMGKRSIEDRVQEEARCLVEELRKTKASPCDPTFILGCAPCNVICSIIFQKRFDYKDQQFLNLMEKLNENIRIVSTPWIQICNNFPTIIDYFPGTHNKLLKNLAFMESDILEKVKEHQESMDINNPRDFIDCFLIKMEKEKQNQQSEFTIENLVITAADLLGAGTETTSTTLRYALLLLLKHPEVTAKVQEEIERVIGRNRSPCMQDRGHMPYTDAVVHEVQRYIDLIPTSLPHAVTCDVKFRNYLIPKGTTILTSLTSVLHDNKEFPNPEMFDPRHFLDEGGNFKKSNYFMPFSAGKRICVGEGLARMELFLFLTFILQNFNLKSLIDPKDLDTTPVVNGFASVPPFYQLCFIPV
Method in brief: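 In 50mM KPO4, the reaction held 5nM enzyme and KM-level (10uM) Luciferin-H EGE; it ran 60 min at 37C after NADPH regeneration and a 10 min compound preincubation. Luminescence values were scaled to 57uM ketoconazole as complete inhibition.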

[13] = target: Cytochrome P450 3A4 (Homo sapiens) (UniProt P08684); assay: qHTS Assay for Activators of Cytochrome P450 3A4 (AID 885); further: nearly all actives have a fitted effect of over 65% in size
Cytochrome P450 3A4 (Homo sapiens), sequence (P08684 whole entry, looked up): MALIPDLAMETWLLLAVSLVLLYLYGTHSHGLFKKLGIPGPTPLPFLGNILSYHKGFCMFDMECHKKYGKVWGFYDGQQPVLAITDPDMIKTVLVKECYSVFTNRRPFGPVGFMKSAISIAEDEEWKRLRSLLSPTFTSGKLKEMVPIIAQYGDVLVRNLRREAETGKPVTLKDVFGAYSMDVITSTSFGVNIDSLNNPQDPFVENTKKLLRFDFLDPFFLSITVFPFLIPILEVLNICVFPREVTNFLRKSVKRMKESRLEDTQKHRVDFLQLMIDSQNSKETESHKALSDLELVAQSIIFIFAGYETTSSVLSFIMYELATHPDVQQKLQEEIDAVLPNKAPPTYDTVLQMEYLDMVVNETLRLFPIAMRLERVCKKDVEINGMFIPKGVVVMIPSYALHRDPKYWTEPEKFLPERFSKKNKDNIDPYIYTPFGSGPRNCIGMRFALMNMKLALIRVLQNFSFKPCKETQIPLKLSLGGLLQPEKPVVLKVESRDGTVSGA
Method in brief: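 Using 20nM recombinant human CYP3A4 in potassium phosphate (200mM), substrate Luciferin-PPXE at 25uM, luminescent luciferin detection followed a 60-min RT NADPH reaction; data scaled to 57 uM ketoconazole.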

[14] = measured here: cell count channel max response
[15] = measured here: lipid channel max response

CC(=O)N1CCN(C)CC1
-5.67%: max response [6, 15]
active: Potency [1] 31.6 µM
-2.52%: max response [6, 14]
inactive: Potency [2] > 46 µM | Potency [3] > 46 µM | Potency [4] | Potency [5] | activity change, negative = inhibition [6] -3.74% | Potency [7] | Potency [8] | Potency [9]

CCCCCCCCCCCCCCCC(=O)NC(C)C
-16.6%: max response [6, 15]
-14.5%: max response [6, 14]
inactive: Potency [1] | Potency [2] > 46 µM | Potency [3] > 46 µM | Potency [4] | activity change, negative = inhibition [6] 0.0182% | Potency [8] | Potency [9]

N[C@@]1(C(=O)O)CN[C@H](C(=O)O)C1
active: Potency [1] 31.6 µM
-1.87%: max response [6, 15]
inactive: Potency [2] > 46 µM | Potency [3] > 46 µM | Potency [4] | Potency [5] | activity change, negative = inhibition [6] -1.74% | Potency [10] | Potency [8] | Potency [9]
0.388%: max response [6, 14]

C[C@H](NC[C@H](O)CP(=O)(O)Cc1ccccc1)c1ccc(Cl)c(Cl)c1
5.21%: max response [6, 15]
inactive: Potency [1] | Potency [2] > 46 µM | Potency [3] > 46 µM | Potency [4] | Potency [5] | activity change, negative = inhibition [6] 2.58% | Potency [10] | Potency [7] | Potency [8] | Potency [9]
0.952%: max response [6, 14]
active: Potency [11] 0.0501 µM

N[C@@H](C(=O)O)c1ccc(C(=O)O)c(C(=O)O)c1
active: Potency [11] 7.94 µM | Potency [12] 316 nM and 3.16 µM
-4.21% and -1.65% and 13.2%: max response [6, 14]
-0.754% and -2.49% and 18.8%: max response [6, 15]
inactive: Potency [1] | Potency [2] > 46 µM | Potency [3] > 46 µM | Potency [4] | Potency [5] | activity change, negative = inhibition [6] 1.89% and 0.925% and 9.39% | Potency [7] | Potency [8] | Potency [9]

CC(C)(C)c1ccc(S(=O)(=O)/C=C\C#N)cc1
inactive: Potency [2] > 46 µM | Potency [3] > 46 µM | Potency [5] | Potency [13] | Potency [7] | Potency [8] | Potency [9]
active: Potency [1] 3.98 µM and 1.58 µM | Potency [6] 31.6 µM
-82.4%: max response [6, 15]
5.78%: max response [6, 14]

CCCn1c(=O)c2[nH]c(-c3ccc(OCC(=O)Nc4ccc(C(C)=O)cc4)cc3)nc2n(CCC)c1=O
10.1%: max response [6, 15]
6.38%: max response [6, 14]
inactive: Potency [2] > 46 µM | Potency [3] > 46 µM | Potency [4] | activity change, negative = inhibition [6] 5.04% | Potency [10] | Potency [7] | Potency [8] | Potency [9]

C[C@](N)(COP(=O)(O)O)C(=O)O
21.4%: max response [6, 15]
active: Potency [9] 31.6 µM
inactive: Potency [2] > 46 µM | Potency [3] > 46 µM | Potency [4] | activity change, negative = inhibition [6] 4.7% | Potency [10] | Potency [7] | Potency [8]
16.3%: max response [6, 14]

C[C@](N)(C(=O)O)c1ccc(-c2nn[nH]n2)cc1
active: Potency [1] 39.8 µM
inactive: Potency [2] > 46 µM | Potency [3] > 46 µM | Potency [4] | activity change, negative = inhibition [6] 7.08% | Potency [7] | Potency [8] | Potency [9]
7.75%: max response [6, 14]
14.3%: max response [6, 15]

COc1cc(N)c(Cl)cc1C(=O)CCC1CCN(CCNS(C)(=O)=O)CC1
inactive: Potency [1] | Potency [2] > 46 µM | Potency [3] > 46 µM | Potency [4] | Potency [5] | Potency [13] | activity change, negative = inhibition [6] 6.39% | Potency [10] | Potency [7] | Potency [8] | Potency [9]
24.1%: max response [6, 14]
32.4%: max response [6, 15]

c1ncc(CC2CCNCC2)[nH]1
-15.8%: max response [6, 15]
-18.2%: max response [6, 14]
inactive: Potency [2] > 46 µM | Potency [3] > 46 µM | Potency [4] | activity change, negative = inhibition [6] 0.0288% | Potency [10] | Potency [7] | Potency [8] | Potency [9]

NCCCNCCCCN(CCCN)/[N+]([O-])=N/O
-8.77%: max response [6, 14]
inactive: Potency [2] > 46 µM | Potency [3] > 46 µM | Potency [4] | Potency [5] | activity change, negative = inhibition [6] -0.752% | Potency [10] | Potency [7] | Potency [8] | Potency [9]
-8.94%: max response [6, 15]

CSc1nc(N)c2ncn([C@H]3O[C@H](COP(=O)(O)OP(=O)(O)O)[C@@H](O)[C@@H]3O)c2n1
26.1%: max response [6, 15]
inactive: Potency [2] > 46 µM | Potency [3] > 46 µM | Potency [4] | activity change, negative = inhibition [6] 8.63% | Potency [10] | Potency [7] | Potency [8] | Potency [9]
13.1%: max response [6, 14]

COc1ccc2c(c1)CCC1[C@@H]2CCC2(C)[C@@H](NCCCCCCN3C(=O)C=CC3=O)CC[C@@H]12 (stereo partly drawn)
8.52%: max response [6, 15]
inactive: Potency [1] | Potency [2] > 46 µM | Potency [3] > 46 µM | Potency [4] | Potency [5] | activity change, negative = inhibition [6] -5.78% | Potency [7] | Potency [8] | Potency [9]
16.2%: max response [6, 14]

N[C@H](C(=O)O)c1cccc(O)c1
24.7%: max response [6, 15]
12.7%: max response [6, 14]
inactive: Potency [2] > 46 µM | Potency [3] > 46 µM | Potency [4] | activity change, negative = inhibition [6] 7.87% | Potency [10] | Potency [7] | Potency [8] | Potency [9]
